# Measured values as given in PubChem BioAssay (NCI).
# “And” between values parts separate entries of the source, which are not always exact repeats. Equal values may be shown once. About 83,000 compounds went through this panel and 20% of them were active in at least one assay; those are over-represented in the sample as a whole.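 Negative percent growth values reflect cell death: -40 means 40% of the cells present at the start died, and -100 means all died.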 Values without a mark were called inactive. The source made the active and inactive calls. The calls were made as follows: active = growth percent below 10; inactive = the rest.
# Test system: MDA-MB-468 breast
# Assay: NCI-60 one-dose screen, 48 h (100 = growth as untreated, 0 = no growth, -100 = all killed)
# Settings: 10 µM unless noted
row,Structure (SMILES),growth
1,COc1cc(C2CC(=O)Nc3nc(N)[se]c32)cc(OC)c1OC (stereo not given),99.3%
2,Cc1cc(C(C)(C)c2ccc(O)c(C)c2)ccc1O,87.8%
3,C/C=C\C(=O)O[C@@H]1CC2O[C@@H]3C=C(C)C(=O)C[C@]3(C)[C@]1(C)[C@]21CO1,-29.7% (active)
4,Oc1ccccc1-c1ccccc1,105% and 103%
5,CCC(CC)CC1(C)CC2(C)CCOC2OO1 (stereo not given),110%
6,COc1cc2c(c(OC)c1OC)-c1ccc(O)cc1[C@@H](NC(C)=O)CC2,-20.9% (active) and -7.5% (active)
7,O=S(=O)(c1ccc(Cl)cc1)C(Cl)(Cl)Cl,-20.4% (active)
8,CC(C)C1c2ccc(O)cc2Oc2nc(N)c(C#N)c(N)c21 (stereo not given),90%
9,O=C(NCCNC(=O)c1ccc([As](O)O)cc1)c1ccc([As](O)O)cc1,82.2%
10,O=[N+]([O-])c1cc(Br)c(O)c(Br)c1,99.4%
11,C=C1[C@@H](C)C2[C@H](Cc3ccccc3)NC(=O)[C@]23[C@H](OC(C)=O)/C=C/[C@@](C)(O)C(=O)[C@@H](C)C/C=C/[C@H]3[C@@H]1O (stereo not given in full),45.2%
12,C[C@]12CC[C@H]3[C@@H](C[C@@H]4SC(Nc5cccc(F)c5)=N[C@@]45CC(=O)CC[C@]35C)[C@@H]1CCC2=O,-2.99% (active)
13,Cc1cc(C)c(C[N+](C)(C)C)c(C)c1C,16.1%
14,CCCCCCCC(=O)OCC/C=C/C1OC1C1OC(=O)/C=C\C=C\c2nc(oc2C)/C=C(/C)CCC2OC2C1OC(=O)NC(C)=O (stereo not given),-51.1% (active)
15,Fc1ccc2c(c1)c(-c1nc(-c3c[nH]c4ncccc34)cs1)cn2CCN1CCOCC1,43.8%
16,Cc1c(C)c([N+](=O)[O-])c(C)c(C)c1[N+](=O)[O-],95.2%
17,CC(=O)[C@H]1CC[C@H]2[C@@H]3CC[C@H]4C[C@H](N)CC[C@]4(C)[C@H]3CC[C@]12C,64.1%
18,CCCCN1CCCC[C@@H]1C(=O)N[C@H](C(=O)N(C)[C@H](C[C@@H](OC(C)=O)c1nc(C(=O)NC2CCC(C(=O)OC)CC2)cs1)C(C)C)C(C)C (stereo not given in full),17.4%
19,CC[n+]1c(-c2ccccc2)c2cc(N)ccc2c2ccc(N)cc21,-62.8% (active)
20,N#C[Se]CCN1C(=O)c2ccccc2C1=O,20.4%

row,Structure (SMILES),growth
1,O=C(CCCCCCC(=O)Nc1ccc(N(CCCl)CCCl)cc1)NO,-64.2% (active)
2,CC(=O)Nc1nc2c(s1)CC[C@@]1(C)C2=CC[C@H]2[C@@H]3CC[C@H](O)[C@@]3(C)CC[C@@H]21,58.2%
3,CC(=O)O[C@H]1C(=O)[C@@]2(C)[C@H]([C@H](OC(=O)c3ccccc3)[C@]3(O)C[C@H](OC(=O)[C@H](OC(=O)OC[C@@H]4COC(C)(C)O4)[C@@H](NC(=O)c4ccccc4)c4ccccc4)C(C)=C1C3(C)C)[C@]1(OC(C)=O)CO[C@@H]1C[C@@H]2O,-7.94% (active)
4,CC1=C(O)[C@@](C)(CCCCC[C@H](C)CCCCc2ccc(O)cc2)OOC1=O,113%
5,Brc1ccc2c(c1)c(-c1nc(-c3c[nH]c4ncccc34)cs1)cn2CCN1CCOCC1,34.2%
6,CO[C@@H](c1ccccc1Cl)[C@H](C)OC(N)=O,91.6%
7,COc1cc([C@@H]2c3cc4c(cc3[C@H](OC(C)=O)[C@H]3COC(=O)[C@@H]23)OCO4)cc(OC)c1OC,-40.2% (active)
8,COC(=O)[C@@H](C)C[C@H](Cc1ccccc1)NC(=O)c1csc([C@@H](C[C@H](C(C)C)N(C)C(=O)[C@@H](NC(=O)[C@H]2CCCCN2C)c2ccc(F)cc2)OC(C)=O)n1,2.95% (active)
9,COc1cccc2c1c(C(=O)c1ccco1)cn2Cc1ccc(F)cc1,103%
10,CC(=O)OC[C@]1(C)C=C2C(=O)[C@](C)(O)C3(CC3)C(C)=C2[C@H]1O,-71.7% (active)
11,Oc1cc(Cl)ccc1Oc1ccc(Cl)cc1Cl,7% (active)
12,CCC[CH2][Sn]([CH2]CCC)([CH2]CCC)[O]C(=O)c1ccc(Cl)cc1Cl,-80.7% (active)
13,c1ccc(CCN2CCCCC2)nc1,107%
14,C[N+]12CCC34C5=CC(=O)C(=O)C=C5[N+]5(C)C(=O)CC6OCC=C(C1)C(CC32)C6C45 (stereo not given),99.9%
15,O=[N+]([O-])c1ccccc1N1CCNCC1,113%
16,ClC1=C(Cl)C(Cl)(C2(Cl)C(Cl)=C(Cl)C(Cl)=C2Cl)C(Cl)=C1Cl,-59.2% (active)
17,COC1CC2c3ccccc3C1C(C)=[N+]2C (stereo not given),96.4%
18,COc1cc(OC)c(S(=O)(=O)N(CCCl)CCCl)cc1C(=O)/C=C/c1ccc(Cl)cc1,47.6%
19,CO[C@@H]([CH2][Hg][O]C(=O)c1ccccc1)[C@@H]([CH2][Hg][O]C(=O)c1ccccc1)OC,94%
20,COC(C(=O)[C@@H](O)[C@@H](C)O)[C@@H]1Cc2cc3cc(O[C@H]4C[C@@H](O[C@H]5C[C@@H](O)[C@H](O)C(C)O5)[C@H](O)C(C)O4)c(C)c(O)c3c(O)c2C(=O)[C@H]1O[C@H]1C[C@@H](O[C@H]2C[C@@H](O[C@H]3C[C@@H](O)[C@@H](O)C(C)O3)[C@@H](O)C(C)O2)[C@H](O)C(C)O1 (stereo not given in full),-41.2% (active)
